This excerpt belongs to a sample that is enriched for the strongest signals.
Legend:
Test in all cases: glycan array binding signal (z-score within array); higher = stronger binding
Conditions in all cases: glycan notation: IUPAC condensed, linker removed
[1] = biological target: Gal(b1-4)GlcNAc(b1-3)Gal(b1-4)GlcNAc(b1-3)Gal(b1-4)GlcNAc(b1-3)Gal(b1-4)GlcNAc(b1-3)Gal(b1-4)GlcNAc(b1-3)Gal(b1-4)GlcNAc(b1-2)Man(a1-3)[Gal(b1-4)GlcNAc(b1-3)Gal(b1-4)GlcNAc(b1-3)Gal(b1-4)GlcNAc(b1-3)Gal(b1-4)GlcNAc(b1-3)Gal(b1-4)GlcNAc(b1-3)Gal(b1-4)GlcNAc(b1-2)Man(a1-6)]Man(b1-4)GlcNAc(b1-4)GlcNAc
Procedure, shortened: (§1)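 Arrays were curated from the Consortium for Functional Glycomics database, 3228 in total, and kept only where the protein sequence was available. Binding is expressed as a within-array Z-score. This score was averaged across arrays of the same protein sequence at different concentrations or buffers and across linkers, and negative values can be read as non-binding.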

Gal3S(b1-4)GlcNAc = biological target: Gal3S(b1-4)GlcNAc
Procedure, shortened: as §1

Gal3S(b1-4)GlcNAc6S = biological target: Gal3S(b1-4)GlcNAc6S
Procedure, shortened: as §1

Gal6S(b1-4)GlcNAc6S = biological target: Gal6S(b1-4)GlcNAc6S
Procedure, shortened: as §1

GalNAc(b1-3)Gal = biological target: GalNAc(b1-3)Gal
Procedure, shortened: as §1

[2] = biological target: GalNAc(b1-4)GlcNAc(b1-2)Man(a1-3)[GalNAc(b1-4)GlcNAc(b1-2)Man(a1-6)]Man(b1-4)GlcNAc(b1-4)GlcNAc
Procedure, shortened: as §1

[3] = biological target: GlcNAc(b1-2)Gal(b1-3)GalNAc
Procedure, shortened: as §1

[4] = biological target: GlcNAc(b1-2)Man(a1-3)[GlcNAc(b1-2)Man(a1-6)]Man(b1-4)GlcNAc(b1-4)GlcNAc
Procedure, shortened: as §1

[5] = biological target: GlcNAc(b1-2)Man(a1-3)[GlcNAc(b1-4)][GlcNAc(b1-2)Man(a1-6)]Man(b1-4)GlcNAc(b1-4)GlcNAc
Procedure, shortened: as §1

[6] = biological target: GlcNAc(b1-2)[GlcNAc(b1-6)]Man(a1-6)[GlcNAc(b1-2)Man(a1-3)]Man(b1-4)GlcNAc(b1-4)[Fuc(a1-6)]GlcNAc
Procedure, shortened: as §1

[7] = biological target: GlcNAc(b1-3)Gal(b1-4)GlcNAc(b1-3)Gal(b1-4)GlcNAc(b1-3)Gal(b1-4)GlcNAc(b1-3)Gal(b1-4)GlcNAc(b1-2)Man(a1-3)[GlcNAc(b1-3)Gal(b1-4)GlcNAc(b1-3)Gal(b1-4)GlcNAc(b1-3)Gal(b1-4)GlcNAc(b1-3)Gal(b1-4)GlcNAc(b1-2)Man(a1-6)]Man(b1-4)GlcNAc(b1-4)[Fuc(a1-6)]GlcNAc
Procedure, shortened: as §1

GlcNAc(b1-6)GalNAc = biological target: GlcNAc(b1-6)GalNAc
Procedure, shortened: as §1

Kdn(a2-3)Gal(b1-4)Glc = biological target: Kdn(a2-3)Gal(b1-4)Glc
Procedure, shortened: as §1

[8] = biological target: Neu5Ac(a2-3)Gal(b1-3)GlcNAc(b1-6)GalNAc
Procedure, shortened: as §1

[9] = biological target: Neu5Ac(a2-3)Gal(b1-3)GlcNAc6S
Procedure, shortened: as §1

[10] = biological target: Neu5Ac(a2-3)Gal(b1-3)[Fuc(a1-4)]GlcNAc(b1-3)Gal(b1-3)[Fuc(a1-4)]GlcNAc
Procedure, shortened: as §1

[11] = biological target: Neu5Ac(a2-3)Gal(b1-4)GlcNAc(b1-2)[Neu5Ac(a2-3)Gal(b1-4)GlcNAc(b1-6)]Man(a1-6)[Neu5Ac(a2-3)Gal(b1-4)GlcNAc(b1-2)Man(a1-3)]Man(b1-4)GlcNAc(b1-4)GlcNAc
Procedure, shortened: as §1

[12] = biological target: Neu5Ac(a2-3)Gal(b1-4)[Fuc(a1-3)]GlcNAc(b1-6)[Gal(b1-3)]GalNAc
Procedure, shortened: as §1

[13] = biological target: Neu5Ac(a2-3)Gal6S(b1-4)GlcNAc
Procedure, shortened: as §1

[14] = biological target: Neu5Ac(a2-3)[GalNAc(b1-4)]Gal(b1-4)GlcNAc(b1-3)GalNAc
Procedure, shortened: as §1

[15] = biological target: Neu5Ac(a2-6)Gal(b1-3)GlcNAc(b1-3)[Gal(b1-4)GlcNAc(b1-6)]Gal(b1-4)Glc
Procedure, shortened: as §1

[16] = biological target: Neu5Ac(a2-6)Gal(b1-4)GlcNAc(b1-2)Man(a1-6)[Gal(b1-4)GlcNAc(b1-2)Man(a1-3)]Man(b1-4)GlcNAc(b1-4)GlcNAc
Procedure, shortened: as §1

[17] = biological target: Neu5Ac(a2-6)Gal(b1-4)GlcNAc(b1-2)[Neu5Ac(a2-6)Gal(b1-4)GlcNAc(b1-6)]Man(a1-6)[Neu5Ac(a2-6)Gal(b1-4)GlcNAc(b1-2)Man(a1-3)][GlcNAc(b1-4)]Man(b1-4)GlcNAc(b1-4)GlcNAc
Procedure, shortened: as §1

[18] = biological target: Neu5Ac(a2-8)Neu5Ac(a2-3)Gal(b1-4)GlcNAc
Procedure, shortened: as §1

[19] = biological target: Neu5Ac(a2-8)Neu5Ac(a2-8)Neu5Ac(a2-3)[GalNAc(b1-4)]Gal(b1-4)Glc
Procedure, shortened: as §1

Neu5Gc(a2-3)Gal(b1-4)Glc = biological target: Neu5Gc(a2-3)Gal(b1-4)Glc
Procedure, shortened: as §1

[20] = biological target: Neu5Gc(a2-3)Gal(b1-4)GlcNAc(b1-3)Gal(b1-4)GlcNAc(b1-2)Man(a1-3)[Neu5Gc(a2-3)Gal(b1-4)GlcNAc(b1-3)Gal(b1-4)GlcNAc(b1-2)Man(a1-6)]Man(b1-4)GlcNAc(b1-4)GlcNAc
Procedure, shortened: as §1

[21] = biological target: Neu5Gc(a2-3)Gal(b1-4)[Fuc(a1-4)]GlcNAc
Procedure, shortened: as §1

B1: EEA (Euonymus europaeus) (protein)
chain: MASTIIATGPTYRVYCRAAPNYNMIVGKGVAFLAPIDETNELQYWYKDDTYSYIKDEAGLPAFSLVNKATGLTLKHSNHHPVPVKLVTYNPNVVDESVLWSQADDRGDGYSAIRSLTNPASHLEAAPLNDWSYNGAIIMGGVWIDAYNQQWKIEPHTG
[1]
  glycan array binding signal (z-score): -0.159
Gal3S(b1-4)GlcNAc
  glycan array binding signal (z-score): -0.217
Gal3S(b1-4)GlcNAc6S
  glycan array binding signal (z-score): -0.14
Gal6S(b1-4)GlcNAc6S
  glycan array binding signal (z-score): -0.097
GalNAc(b1-3)Gal
  glycan array binding signal (z-score): -0.178
[2]
  glycan array binding signal (z-score): 0.509
[3]
  glycan array binding signal (z-score): -0.138
[4]
  glycan array binding signal (z-score): -0.152
[5]
  glycan array binding signal (z-score): -0.242
[6]
  glycan array binding signal (z-score): -0.204
[7]
  glycan array binding signal (z-score): -0.221
GlcNAc(b1-6)GalNAc
  glycan array binding signal (z-score): -0.056
Kdn(a2-3)Gal(b1-4)Glc
  glycan array binding signal (z-score): -0.177
[8]
  glycan array binding signal (z-score): -0.187
[9]
  glycan array binding signal (z-score): -0.092
[10]
  glycan array binding signal (z-score): -0.246
[11]
  glycan array binding signal (z-score): -0.137
[12]
  glycan array binding signal (z-score): -0.043
[13]
  glycan array binding signal (z-score): -0.212
[14]
  glycan array binding signal (z-score): 0.46
[15]
  glycan array binding signal (z-score): -0.232
[16]
  glycan array binding signal (z-score): -0.233
[17]
  glycan array binding signal (z-score): -0.179
[18]
  glycan array binding signal (z-score): -0.253
[19]
  glycan array binding signal (z-score): -0.063
Neu5Gc(a2-3)Gal(b1-4)Glc
  glycan array binding signal (z-score): -0.084
[20]
  glycan array binding signal (z-score): -0.183
[21]
  glycan array binding signal (z-score): -0.482
